Laboratory results published in PubChem BioAssay (NCI).
About 79,000 compounds went through this panel and 15% of them were active in at least one assay; those are over-represented in the sample as a whole. Unmarked numbers belong to inactive results. Calls of active or inactive are those of the source. Rule as the data show it: active = growth inhibition above about 70%; inactive = the rest.

How the values were obtained:
[1] = NCI Yeast Anticancer Drug Screen. Data for the wt1 strain (AID 149);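 also: 0% = growth of vehicle-treated wt1 cultures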; details: S. cerevisiae wt1 strain (SPY 50644) growth inhibition, stronger effect = higher value
Summary of the method: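 Using yeast strain wt1, compound-induced growth inhibition was determined against vehicle-treated cultures.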

[2] = NCI Yeast Anticancer Drug Screen. Data for the rad50EPP+ strain (AID 151);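 also: 0% = growth of vehicle-treated control cultures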; details: S. cerevisiae rad50 mutant strain, stronger effect = higher value
Summary of the method: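 One strain with a rad50 alteration (rad50EPP+) was compound-treated, its growth then compared to that of vehicle controls.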

[3] = NCI Yeast Anticancer Drug Screen. Data for the mgt1 strain (AID 153); details: S. cerevisiae mgt1 mutant growth inhibition, stronger effect = higher value
Summary of the method: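 After exposure of the mgt1 yeast mutant to compound, growth was measured and reported as inhibition compared with vehicle controls.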

[4] = NCI Yeast Anticancer Drug Screen. Data for the rad50 strain (AID 155);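 also: 0% = growth of vehicle-only cultures of the same strain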; details: S. cerevisiae rad50 strain growth inhibition, stronger effect = higher value
Summary of the method: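 Relative growth inhibition (compound vs vehicle) was measured in yeast with a defined repair-gene alteration.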

[5] = NCI Yeast Anticancer Drug Screen. Data for the mec2-1 strain (AID 157); details: S. cerevisiae mec2-1 strain, stronger effect = higher value
Summary of the method: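 Test agents were screened against the mec2-1 yeast strain, with defined DNA repair or cell cycle alteration. Growth was scored as inhibition against vehicle-only controls.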

[6] = NCI Yeast Anticancer Drug Screen. Data for the rad14 strain (AID 159);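 also: 0% = growth of vehicle-treated control cultures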; details: S. cerevisiae rad14 strain growth inhibition, stronger effect = higher value
Summary of the method: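 Screen for anticancer potential: a yeast strain altered in DNA damage repair is grown with compound, and reduced growth is quantified against vehicle controls.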

[7] = NCI Yeast Anticancer Drug Screen. Data for the sgs1 mgt1 strain (AID 161);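 also: 0% = growth of cultures given vehicle only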; details: S. cerevisiae sgs1 mgt1 strain, stronger effect = higher value
Summary of the method: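 Inhibition of yeast growth, normalised to vehicle-treated controls, is reported for a strain bearing genetic alterations in DNA damage repair.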

[8] = NCI Yeast Anticancer Drug Screen. Data for the CLN2oe strain (AID 163);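 also: 0% = growth of vehicle-only control cultures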; details: S. cerevisiae CLN2oe strain, stronger effect = higher value
Summary of the method: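 Here, growth inhibition in a cell-cycle-altered yeast strain after compound exposure was quantified against vehicle control growth.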

[9] = NCI Yeast Anticancer Drug Screen. Data for the cln2 rad14 strain (AID 165);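 also: 0% = growth equal to vehicle treated cultures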; details: S. cerevisiae cln2 rad14 strain, stronger effect = higher value
Summary of the method: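 Growth of compound-exposed yeast (cln2 rad14 genotype) measured and expressed as inhibition relative to vehicle.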

[10] = NCI Yeast Anticancer Drug Screen. Data for the bub3 strain (AID 167); details: S. cerevisiae bub3 mutant strain, stronger effect = higher value
Summary of the method: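 Screening used yeast with an engineered genetic alteration affecting cell cycle control. Compound-exposed cultures were compared with vehicle cultures, and reduced growth was taken as inhibition.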

[11] = NCI Yeast Anticancer Drug Screen. Data for the wt2 strain (AID 169);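 also: 0% = growth of vehicle-treated yeast cultures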; details: S. cerevisiae wt2 strain growth inhibition, stronger effect = higher value
Summary of the method: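 Genetically defined yeast strains from a DNA-repair/cell-cycle panel were used. Compound-exposed yeast growth was measured, and the inhibition was calculated relative to vehicle treatment.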

[12] = NCI Yeast Anticancer Drug Screen. Data for the mlh1 strain (AID 171);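 also: 0% = growth of vehicle-treated control cultures of the same strain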; details: S. cerevisiae mlh1 strain growth inhibition, stronger effect = higher value
Summary of the method: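 Here the genetically defined yeast mutant is grown with each compound, and the extent to which its growth falls below that of vehicle-exposed cells is reported.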

[13] = NCI Yeast Anticancer Drug Screen. Data for the sgs1 strain (AID 173);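 also: 0% = growth of vehicle-only control cultures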; details: S. cerevisiae sgs1 mutant, stronger effect = higher value
Summary of the method: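 Relative growth inhibition, referenced to vehicle, was determined in a yeast strain with a defined alteration affecting DNA damage repair or cell cycle control after compound exposure.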

[14] = NCI Yeast Anticancer Drug Screen. Data for the mlh1 rad18 strain (AID 175); details: S. cerevisiae mlh1 rad18 strain growth inhibition, stronger effect = higher value
Summary of the method: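 In this whole-cell yeast screen, a strain with altered DNA damage repair is challenged with compound, and its growth is measured against matched vehicle-treated controls.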

[15] = NCI Yeast Anticancer Drug Screen. Data for the rad18 strain (AID 177); details: S. cerevisiae rad18 mutant growth inhibition, stronger effect = higher value
Summary of the method: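 Screen uses a yeast strain with a defined lesion in DNA damage repair; compound effect is read as loss of growth compared to untreated vehicle cultures.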

[16] = at 5.0 µM (retest, dose inferred, filed as 0.5)
[17] = at 50.0 µM (retest, dose inferred, filed as 5.0)

C/C(=N/NC(=S)N1CCCCCC1)c1cccc(/C(C)=N\NC(=S)N2CCCCCC2)n1
growth inhibition ([1]; at 1.2 µM): 17% | growth inhibition ([1]; at 3.7 µM): 34% | growth inhibition ([1]; at 11.0 µM): 60% | growth inhibition ([1]; at 33.0 µM): 82% (active) | growth inhibition ([1]; at 100.0 µM): 81% (active) | growth inhibition ([2]; at 1.2 µM): 0% | growth inhibition ([2]; at 3.7 µM): -1% | growth inhibition ([2]; at 11.0 µM): -27% | growth inhibition ([2]; at 33.0 µM): -48% | growth inhibition ([2]; at 100.0 µM): -39% | growth inhibition ([3]; at 1.2 µM): 23% | growth inhibition ([3]; at 3.7 µM): 35% | growth inhibition ([3]; at 11.0 µM): 52% | growth inhibition ([3]; at 33.0 µM): 80% (active) | growth inhibition ([3]; at 100.0 µM): 69% | growth inhibition ([4]; at 1.2 µM): 38% | growth inhibition ([4]; at 3.7 µM): 42% | growth inhibition [4, 16]: 42% | growth inhibition ([4]; at 11.0 µM): 62% | growth inhibition ([4]; at 33.0 µM): 79% (active) | growth inhibition [4, 17]: 93% (active) | growth inhibition ([4]; at 50.0 µM): 90.8% (active) | growth inhibition ([4]; at 100.0 µM): 73% (active) | growth inhibition ([5]; at 1.2 µM): 22% | growth inhibition ([5]; at 3.7 µM): 31% | growth inhibition [5, 16]: 31% | growth inhibition ([5]; at 11.0 µM): 51% | growth inhibition ([5]; at 33.0 µM): 81% (active) | growth inhibition [5, 17]: 92% (active) | growth inhibition ([5]; at 50.0 µM): 91% (active) | growth inhibition ([5]; at 100.0 µM): 83% (active) | growth inhibition ([6]; at 1.2 µM): 6% | growth inhibition ([6]; at 3.7 µM): 14% | growth inhibition ([6]; at 11.0 µM): 40% | growth inhibition ([6]; at 33.0 µM): 71% (active) | growth inhibition ([6]; at 100.0 µM): 76% (active) | growth inhibition [7, 16]: 43% | growth inhibition [7, 17]: 93% (active) | growth inhibition ([7]; at 50.0 µM): 92.8% (active) | growth inhibition ([8]; at 1.2 µM): -4% | growth inhibition ([8]; at 3.7 µM): -4% | growth inhibition ([8]; at 11.0 µM): -6% | growth inhibition ([8]; at 33.0 µM): -5% | growth inhibition ([8]; at 100.0 µM): 23% | growth inhibition [9, 16]: 9% | growth inhibition [9, 17]: 91% (active) | growth inhibition ([9]; at 50.0 µM): 93.2% (active) | growth inhibition ([10]; at 1.2 µM): -4% | growth inhibition ([10]; at 3.7 µM): -3% | growth inhibition [10, 16]: 58% | growth inhibition ([10]; at 11.0 µM): -4% | growth inhibition ([10]; at 33.0 µM): 7% | growth inhibition [10, 17]: 92% (active) | growth inhibition ([10]; at 50.0 µM): 92% (active) | growth inhibition ([10]; at 100.0 µM): 15% | growth inhibition ([11]; at 1.2 µM): -1% | growth inhibition ([11]; at 3.7 µM): -6% | growth inhibition ([11]; at 11.0 µM): -1% | growth inhibition ([11]; at 33.0 µM): 8% | growth inhibition ([11]; at 100.0 µM): 32% | growth inhibition ([12]; at 1.2 µM): -2% | growth inhibition ([12]; at 3.7 µM): -9% | growth inhibition ([12]; at 11.0 µM): 51% | growth inhibition ([12]; at 33.0 µM): 76% (active) | growth inhibition ([12]; at 100.0 µM): 71% (active) | growth inhibition ([13]; at 1.2 µM): 21% | growth inhibition ([13]; at 3.7 µM): 15% | growth inhibition ([13]; at 11.0 µM): 41% | growth inhibition ([13]; at 33.0 µM): 66% | growth inhibition ([13]; at 100.0 µM): 73% (active) | growth inhibition [14, 16]: 59% | growth inhibition [14, 17]: 91% (active) | growth inhibition ([14]; at 50.0 µM): 90.3% (active) | growth inhibition ([15]; at 1.2 µM): 10% | growth inhibition ([15]; at 3.7 µM): 26% | growth inhibition ([15]; at 11.0 µM): 46% | growth inhibition ([15]; at 33.0 µM): 67% | growth inhibition ([15]; at 100.0 µM): 70% (active)
